In PubChem BioAssay:
Activity calls are given as the source filed them. Unless noted, the rule behind the calls is not given here.

Experiments:
[1] = compounds binding Alexa647 anti-His antibody – biochemical, small-molecule microarray, 635 nm fluorescence, artefact control for SMM control protein annotation, primary screen (AID 1128); settings: higher = more signal;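 note: score merges feature fluorescence with signal-to-noise for each printed compound spot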
[2] = system: Human papillomavirus type 1a E7 protein (residues 1-88); test: HPV1a E7 small-molecule binders, primary screen, biochemical, small-molecule microarray, residues 1-88, 635 nm (AID 1129); settings: small-molecule microarray binding, fluorescence 635 nm; higher = more signal
[3] = target: Focal adhesion kinase 1 (Homo sapiens) (UniProt Q05397); test: PTK2 protein binding on printed compound slides – biochemical, small-molecule microarray, 635/667 nm fluorescence, BSA, DTT, primary screen (AID 1130); settings: 635 nm fluorescence, higher = more signal;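 note: composite of spot emission at 667 nm and signal to noise over triplicate slides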
Sequence of Focal adhesion kinase 1 (Homo sapiens) (Q05397 whole entry, looked up): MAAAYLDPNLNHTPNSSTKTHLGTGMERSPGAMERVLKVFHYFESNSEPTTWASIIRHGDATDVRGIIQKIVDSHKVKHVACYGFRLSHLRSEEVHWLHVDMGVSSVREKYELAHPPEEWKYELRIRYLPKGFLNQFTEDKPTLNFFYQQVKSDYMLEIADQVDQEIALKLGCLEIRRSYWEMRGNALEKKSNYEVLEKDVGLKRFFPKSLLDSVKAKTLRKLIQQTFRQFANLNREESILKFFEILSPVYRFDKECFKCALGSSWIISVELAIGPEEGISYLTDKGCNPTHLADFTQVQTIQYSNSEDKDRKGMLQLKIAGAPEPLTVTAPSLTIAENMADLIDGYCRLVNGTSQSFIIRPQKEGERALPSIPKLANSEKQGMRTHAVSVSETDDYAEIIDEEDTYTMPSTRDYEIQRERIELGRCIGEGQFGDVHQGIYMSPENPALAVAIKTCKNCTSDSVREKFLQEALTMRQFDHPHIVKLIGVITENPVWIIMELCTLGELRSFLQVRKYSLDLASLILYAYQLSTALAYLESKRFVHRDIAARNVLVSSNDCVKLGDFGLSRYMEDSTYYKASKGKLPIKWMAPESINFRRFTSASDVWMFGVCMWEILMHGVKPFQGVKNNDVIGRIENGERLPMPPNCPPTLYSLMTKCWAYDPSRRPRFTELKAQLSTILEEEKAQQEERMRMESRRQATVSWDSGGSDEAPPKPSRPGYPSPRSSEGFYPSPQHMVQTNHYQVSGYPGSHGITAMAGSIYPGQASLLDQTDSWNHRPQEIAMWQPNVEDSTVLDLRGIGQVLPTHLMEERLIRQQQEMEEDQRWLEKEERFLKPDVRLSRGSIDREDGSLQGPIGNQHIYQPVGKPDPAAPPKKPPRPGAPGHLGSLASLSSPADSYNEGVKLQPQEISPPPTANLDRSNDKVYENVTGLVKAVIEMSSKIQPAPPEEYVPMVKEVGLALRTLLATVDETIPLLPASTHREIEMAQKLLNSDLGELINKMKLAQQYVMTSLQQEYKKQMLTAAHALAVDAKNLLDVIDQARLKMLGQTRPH

[4] = system: Fibrinogen (Alexa647-labelled); test: Alexa647-fibrinogen binding to printed small molecules – biochemical, small-molecule microarray, 635/667 nm fluorescence, artefact control for SMM control-protein annotation, profiling panel (AID 1131); settings: fibrinogen-A647 binding fluorescence, higher = more signal;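 note: z-score merges 667 nm fluorescence with per-spot signal-to-noise over triplicate slides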
[5] = target: Follistatin (Homo sapiens) (UniProt P19883); test: FST protein binding to printed compounds – biochemical, small-molecule microarray, 635/667 nm fluorescence, primary screen (AID 1132); settings: 635 nm fluorescence, higher = more signal
Sequence of Follistatin (Homo sapiens) (P19883 whole entry, looked up): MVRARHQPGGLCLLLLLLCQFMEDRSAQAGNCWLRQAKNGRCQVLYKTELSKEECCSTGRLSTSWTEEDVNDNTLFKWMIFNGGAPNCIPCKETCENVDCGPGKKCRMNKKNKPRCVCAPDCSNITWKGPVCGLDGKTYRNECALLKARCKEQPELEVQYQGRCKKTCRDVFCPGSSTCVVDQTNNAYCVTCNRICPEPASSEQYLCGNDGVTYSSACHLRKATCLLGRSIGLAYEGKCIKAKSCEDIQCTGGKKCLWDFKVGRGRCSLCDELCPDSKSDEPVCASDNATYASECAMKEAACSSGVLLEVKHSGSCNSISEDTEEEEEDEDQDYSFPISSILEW

[6] = target: Fibroblast growth factor 2 (Homo sapiens) (UniProt P09038); test: basic fibroblast growth factor binding to printed compounds – biochemical, small-molecule microarray, 635/667 nm fluorescence, primary screen (AID 1133); settings: FGF2, fluorescence 635/667, higher = more signal
Sequence of Fibroblast growth factor 2 (Homo sapiens) (P09038 whole entry, looked up): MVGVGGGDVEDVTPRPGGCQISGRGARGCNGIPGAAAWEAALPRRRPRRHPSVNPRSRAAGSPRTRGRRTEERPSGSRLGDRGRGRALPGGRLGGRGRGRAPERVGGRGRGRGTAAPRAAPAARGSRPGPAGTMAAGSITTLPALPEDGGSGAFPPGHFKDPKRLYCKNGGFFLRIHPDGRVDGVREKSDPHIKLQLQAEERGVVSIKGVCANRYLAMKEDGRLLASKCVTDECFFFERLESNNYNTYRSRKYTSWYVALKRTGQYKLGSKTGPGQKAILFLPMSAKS

[7] = JC-1 mitochondrial potential readout, lung cancer cells – cell-based, A549, JC-1 fluorescence, basal, 24 h, 100 nL, profiling panel (AID 1138); settings: higher = more signal;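 note: A549 lung adenocarcinoma cells under basal conditions with no added stimulus; test concentration not given here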
Lefty1 = Lefty1 protein binding to printed compounds – biochemical, small-molecule microarray, 635/667 nm fluorescence, primary screen (AID 1139); settings: fluorescence 635/667, higher = more signal
[8] = system: wheat germ agglutinin (Triticum aestivum), Alexa647-labelled; test: Alexa647-WGA lectin binding to printed small molecules – biochemical, small-molecule microarray, 635/667 nm fluorescence, artefact control for SMM control-protein annotation, profiling panel (AID 1140); settings: WGA-A647 binding, 635 nm fluorescence, higher = more signal;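 note: score merges 667 nm feature emission with signal to noise over triplicate slides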
[9] = target: Luciferin 4-monooxygenase (Photinus pyralis) (UniProt P08659); test: inhibition of purified Photinus pyralis luciferase – biochemical, luminescence, purified enzyme, 2006 set, primary screen (AID 1141); settings: purified firefly luciferase, SteadyGlo luminescence, 30 min; higher = more signal, called active from +8 up or from −8 down;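 note: cell-free assay with purified firefly luciferase at 100 ng per well in PBS; test concentration not given here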
Sequence of Luciferin 4-monooxygenase (Photinus pyralis) (P08659 whole entry, looked up): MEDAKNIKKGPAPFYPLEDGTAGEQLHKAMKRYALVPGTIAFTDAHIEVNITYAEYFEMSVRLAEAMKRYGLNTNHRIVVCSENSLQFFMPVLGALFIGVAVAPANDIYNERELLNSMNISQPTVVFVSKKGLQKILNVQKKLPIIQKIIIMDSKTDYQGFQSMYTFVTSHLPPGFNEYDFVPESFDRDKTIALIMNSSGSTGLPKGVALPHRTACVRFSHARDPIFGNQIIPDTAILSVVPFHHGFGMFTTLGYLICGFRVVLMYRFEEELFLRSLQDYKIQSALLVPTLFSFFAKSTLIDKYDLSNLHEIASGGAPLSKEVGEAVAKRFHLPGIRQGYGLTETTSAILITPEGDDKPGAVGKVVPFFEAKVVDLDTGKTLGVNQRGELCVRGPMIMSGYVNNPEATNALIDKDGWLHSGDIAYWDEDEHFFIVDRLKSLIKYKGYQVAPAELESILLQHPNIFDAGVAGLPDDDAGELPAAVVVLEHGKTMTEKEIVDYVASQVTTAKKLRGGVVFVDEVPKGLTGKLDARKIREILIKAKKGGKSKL

[10] = system: Wnt5a (protein binding on small-molecule microarray); test: small molecules binding Wnt5a protein – biophysical, small-molecule microarray, 635/667 nm fluorescence, primary screen (AID 1142); settings: 635 nm fluorescence, higher = more signal;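 note: fluorescence read at 667 nm with signal to noise per printed feature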
[11] = ATP-based viability of Huh7 replicon cells – cell-based, CellTiter-Glo luminescence, basal, 48 h, cytotoxicity control for HCV replication inhibitor project, primary screen (AID 1143); settings: higher = more signal, called active from +8 up or from −8 down;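 note: Huh7 hepatoma cells carrying a hepatitis C replication reporter with no stimulus; test concentration not given here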
[12] = Pseudomonas biofilm growth suppression – PAO1 strain, BacTiter-Glo luminescence, LB-PBS, primary screen (AID 1144); settings: P. aeruginosa PAO1 biofilm, 12 h, higher = more signal
[13] = basal CRE-LacZ reporter activity in PC12 – cell-based, unstimulated, primary screen (AID 1145); settings: no forskolin, luminescence, 4.5 h, higher = more signal, called active from +8 up or from −8 down
[14] = forskolin-driven CRE-LacZ activity in PC12 – cell-based, CRE-LacZ reporter, forskolin-stimulated, primary screen (AID 1146); settings: luminescence, 4.5 h, higher = more signal, called active from +8 up or from −8 down;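 note: PC12 cells with 6xCRE LacZ reporter stimulated by forskolin 10 µM; beta-galactosidase reporter signal reflecting CREB driven transcription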
[15] = target: Streptavidin (Streptomyces avidinii) (UniProt P22629); test: compounds binding control protein streptavidin – biophysical, small-molecule microarray, 635/667 nm fluorescence, artefact control for SMM compound annotation, primary screen (AID 1147); settings: higher = more signal;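 note: signal reflects streptavidin binding to arrayed compounds as a control protein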
Sequence of Streptavidin (Streptomyces avidinii) (P22629 whole entry, looked up): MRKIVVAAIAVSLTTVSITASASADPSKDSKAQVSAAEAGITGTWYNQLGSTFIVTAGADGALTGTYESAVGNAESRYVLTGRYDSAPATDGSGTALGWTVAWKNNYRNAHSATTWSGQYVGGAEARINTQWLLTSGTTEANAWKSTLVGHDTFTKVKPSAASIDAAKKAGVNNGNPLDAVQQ

[16] = probe aInhba binding on compound microarray – biochemical, small-molecule microarray, 635/667 nm fluorescence, primary screen (AID 1148); settings: higher = more signal;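 note: score merges 667nm spot fluorescence with signal-to-noise for antibody binding to printed compounds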
Torsin-1A (Homo sapiens) [17] = target: Torsin-1A (Homo sapiens) (UniProt O14656); test: TOR1A wild-type binding on microarray – cell lysate, small-molecule microarray, lysate, 635/667 nm, primary screen (AID 1149); settings: COS7 hTOR1A-WT lysate, 635 nm fluorescence, higher = more signal
Sequence of Torsin-1A (Homo sapiens) (O14656 whole entry, looked up): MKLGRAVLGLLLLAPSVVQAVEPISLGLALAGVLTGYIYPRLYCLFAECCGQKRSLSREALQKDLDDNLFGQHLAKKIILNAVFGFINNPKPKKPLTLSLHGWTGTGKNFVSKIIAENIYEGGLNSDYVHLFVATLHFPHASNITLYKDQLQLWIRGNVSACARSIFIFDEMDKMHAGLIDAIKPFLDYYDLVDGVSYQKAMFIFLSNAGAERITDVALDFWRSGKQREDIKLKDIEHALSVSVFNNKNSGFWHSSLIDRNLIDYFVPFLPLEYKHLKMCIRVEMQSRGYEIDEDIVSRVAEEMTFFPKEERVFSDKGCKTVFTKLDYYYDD

Torsin-1A (Homo sapiens) [18] = target: Torsin-1A (Homo sapiens) (UniProt O14656); test: torsin A mutant lysate binding on microarrays – cell lysate, small-molecule microarray, COS7 lysate, 635/667 nm fluorescence, primary screen (AID 1150); settings: COS7 hTOR1A mutant lysate, 635 nm fluorescence, higher = more signal;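 note: score pools 667 nm emission and signal to noise measuring lysate protein binding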
[19] = system: Sonic hedgehog protein (Shh); test: Sonic hedgehog microarray binding compounds – biochemical, small-molecule microarray, 635/667 nm fluorescence, primary screen (AID 1151); settings: 635 nm fluorescence, higher = more signal;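 note: Shh protein binding to compounds spotted on small-molecule microarray slides; score combines spot fluorescence intensity with signal-to-noise across triplicate slides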

With NCCCCCNC(=O)[C@@H]1C[C@@H]2C(=O)N[C@@H](Cc3ccccc3)C(=O)N2[C@@H]1c1cccc(OCCO)c1 the composite z-score [1] was 1.63, the composite z-score [2] was -0.074 and the composite z-score [3] was 0.123. For the same compound, the composite z-score [4] was 0.968, the composite z-score [5] was 0.574 and the composite z-score [6] was 0.635. The z-score [7] was -0.505, the composite z-score (Lefty1) was 0.325 and the composite z-score [8] was 1.12. For the same compound, the z-score [9] was -0.435 (inactive), the composite z-score [10] was 0.0984 and the z-score [11] was 0.213 (inactive). The z-score [12] was 0.205 (inactive), the z-score [13] was 0.415 (inactive) and the z-score [14] was 0.201 (inactive). The composite z-score [15] was 0.44, the composite z-score [16] was -0.182 and the composite z-score (Torsin-1A (Homo sapiens) [17]) was 0.89. The composite z-score (Torsin-1A (Homo sapiens) [18]) was 0.373 and the composite z-score [19] was 0.867.

For C=CCOC(=O)[C@H]1[C@@H]2C(=O)O[C@@H](c3ccccc3)[C@@H](c3ccccc3)N2[C@@H](c2ccc(OCCOC(=O)[C@@H]3C[C@@H]4C(=O)N[C@@H](CCCCN(C)C)C(=O)N4[C@@H]3c3ccc(O)cc3)cc2)[C@]12C(=O)Nc1ccc(I)cc12, the composite z-score [1] was 2.26, the composite z-score [2] was 1.22 and the composite z-score [3] was 0.565. The composite z-score [4] was 0.733, the composite z-score [5] was 1.16 and the composite z-score [6] was 1.57. The z-score [7] was -1.63, the composite z-score (Lefty1) was 1.54 and the composite z-score [8] was 0.81. For the same compound, the z-score [9] was -4.39 (inactive), the composite z-score [10] was 0.451 and the z-score [11] was -0.135 (inactive). For the same compound, the z-score [12] was -1.02 (inactive), the z-score [13] was -0.935 (inactive) and the z-score [14] was 1.04 (inactive). For the same compound, the composite z-score [15] was 0.218, the composite z-score [16] was 0.0082 and the composite z-score (Torsin-1A (Homo sapiens) [17]) was 1.22. For the same compound, the composite z-score (Torsin-1A (Homo sapiens) [18]) was 0.671 and the composite z-score [19] was 1.71.

Work on [N-]=[N+]=Nc1ccccc1C[C@]1(C(=O)NCC(O)CO)N=C(c2ccc(OCCCO)cc2)O[C@H]1c1ccccc1N=[N+]=[N-] (stereo not given in full) yielded a composite z-score [1] of 1.58, a composite z-score [2] of -0.212 and a composite z-score [3] of 0.0567. The composite z-score [4] was 0.578, the composite z-score [5] was -0.332 and the composite z-score [6] was -0.83. The z-score [7] was 0.0494, the composite z-score (Lefty1) was -0.435 and the composite z-score [8] was 0.543. For the same compound, the z-score [9] was -3.26 (inactive), the composite z-score [10] was 0.246 and the z-score [11] was -3.86 (inactive). For the same compound, the z-score [12] was -0.0958 (inactive), the z-score [13] was 1.05 (inactive) and the z-score [14] was -1.49 (inactive). The composite z-score [15] was 0.0136, the composite z-score [16] was 0.192 and the composite z-score (Torsin-1A (Homo sapiens) [17]) was -0.0376. For the same compound, the composite z-score (Torsin-1A (Homo sapiens) [18]) was 0.585 and the composite z-score [19] was -0.524.

With COCCOC(=O)N1C(=O)[C@@]2(c3cc(C#CC4=CCCCC4)ccc31)[C@H](c1ccc(O)cc1)N1[C@H](c3ccccc3)[C@H](c3ccccc3)OC(=O)[C@H]1[C@@H]2C(N)=O the composite z-score [1] was 0.711, the composite z-score [2] was 1.08 and the composite z-score [3] was 0.334. It also gave a composite z-score [4] of 0.644, a composite z-score [5] of 1.32 and a composite z-score [6] of 1.57. For the same compound, the z-score [7] was -0.858, the composite z-score (Lefty1) was 1.23 and the composite z-score [8] was 0.766. For the same compound, the z-score [9] was -1.37 (inactive), the composite z-score [10] was 0.824 and the z-score [11] was -1.83 (inactive). The z-score [12] was -0.591 (inactive), the z-score [13] was 0.0695 (inactive) and the z-score [14] was 0.124 (inactive). The composite z-score [15] was 0.17, the composite z-score [16] was -0.598 and the composite z-score (Torsin-1A (Homo sapiens) [17]) was 0.0873. The composite z-score (Torsin-1A (Homo sapiens) [18]) was 0.522 and the composite z-score [19] was 2.07.

In the case of COCCOC(=O)N1C(=O)[C@@]2(c3cc(C#CC4=CCCCC4)ccc31)[C@H](C(=O)Nc1nc3ccccc3s1)[C@H]1C(=O)O[C@H](c3ccccc3)[C@H](c3ccccc3)N1[C@@H]2c1ccc(OCCO)cc1, the composite z-score [1] is reported as 0.424, the composite z-score [2] is reported as 1.07 and the composite z-score [3] is reported as 0.147. The composite z-score [4] was 0.192, the composite z-score [5] was 1.18 and the composite z-score [6] was 0.898. It also gave a z-score [7] of -1.99, a composite z-score (Lefty1) of 0.726 and a composite z-score [8] of 0.253. The z-score [9] was -5.3 (inactive), the composite z-score [10] was 0.575 and the z-score [11] was -1.49 (inactive). For the same compound, the z-score [12] was -1.07 (inactive), the z-score [13] was -0.258 (inactive) and the z-score [14] was -0.47 (inactive). It also gave a composite z-score [15] of 0.986, a composite z-score [16] of -0.0221 and a composite z-score (Torsin-1A (Homo sapiens) [17]) of 0.256. It also gave a composite z-score (Torsin-1A (Homo sapiens) [18]) of 0.254 and a composite z-score [19] of 1.5.
